Data: PubChem BioAssay (NCATS)
Results filed as inconclusive are left out. Calls of active or inactive are those of the source. Unless noted, calls come from the whole dose curve; as a rule, active = well fitted curve in either direction with a large enough effect (not every such curve was filed as active); inconclusive = small, poorly fitted or top-dose-only effect, or another doubt; inactive = flat fitted curve, though single readings scatter.

Experiments:
[1] = target: Lysosomal acid glucosylceramidase (Homo sapiens) (UniProt P04062); experiment: Glucocerebrosidase-p2 (AID 348; in the data active = potency below about 10 µM; note: potency is the fitted concentration of half-maximal effect); settings: purified GBA, blue fluorogenic substrate, 40 min
Lysosomal acid glucosylceramidase (Homo sapiens), sequence (P04062 whole entry, looked up): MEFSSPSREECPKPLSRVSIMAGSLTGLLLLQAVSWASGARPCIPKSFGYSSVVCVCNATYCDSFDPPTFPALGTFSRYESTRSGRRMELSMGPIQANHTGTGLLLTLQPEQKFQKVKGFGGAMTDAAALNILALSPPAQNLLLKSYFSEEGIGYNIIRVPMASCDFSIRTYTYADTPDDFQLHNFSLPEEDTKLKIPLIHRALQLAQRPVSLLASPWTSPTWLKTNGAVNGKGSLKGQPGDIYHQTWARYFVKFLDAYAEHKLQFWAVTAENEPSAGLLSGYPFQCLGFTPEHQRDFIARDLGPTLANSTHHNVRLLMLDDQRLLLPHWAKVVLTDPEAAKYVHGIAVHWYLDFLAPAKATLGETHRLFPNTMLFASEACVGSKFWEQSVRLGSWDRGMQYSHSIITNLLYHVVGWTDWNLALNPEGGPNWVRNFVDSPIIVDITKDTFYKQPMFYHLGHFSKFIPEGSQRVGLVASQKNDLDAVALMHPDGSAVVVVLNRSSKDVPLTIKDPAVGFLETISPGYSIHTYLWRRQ
In short: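 Normal human glucocerebrosidase (0.2 nM) with blue fluorogenic substrate (80 uM final) in citrate/phosphate pH 5.9 with 10mM sodium taurocholate, 0.01% tween-20; 40 min RT, NaOH/glycine stop; fluorescence Ex 365/Em 440; AC50 from a titration from 0.6 nM upwards.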

[2] = AP1 Signaling Pathway (AID 357); settings: ME-180 AP-1-bla reporter, EGF-induced, beta-lactamase ratio, 5 h; at 7.69 µM (top of the series) unless noted; note: % is set by controls: 0 for no effect and ±100 for the full control effect
In short: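 ME-180 cells with beta-lactamase reporter under AP-1 response element, stimulated with EC50 EGF; compounds tested in titration series, 5 h at 37 °C. CCF4 substrate added 2.5 h at room temperature; 460/530 nm emission ratio gave %activity and AC50.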

[3] = target: Cytochrome P450 1A2 (Homo sapiens) (UniProt P05177); experiment: p450-cyp1a2 (AID 410; calls by dose curve; note: potency is the fitted concentration of half-maximal effect;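 for activity change, negative = inhibition: -100% = full effect of reference inhibitor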); settings: recombinant CYP1A2, luciferin-ME demethylation, luminescence; series mostly up to 11.4 µM
Cytochrome P450 1A2 (Homo sapiens), sequence (P05177 whole entry, looked up): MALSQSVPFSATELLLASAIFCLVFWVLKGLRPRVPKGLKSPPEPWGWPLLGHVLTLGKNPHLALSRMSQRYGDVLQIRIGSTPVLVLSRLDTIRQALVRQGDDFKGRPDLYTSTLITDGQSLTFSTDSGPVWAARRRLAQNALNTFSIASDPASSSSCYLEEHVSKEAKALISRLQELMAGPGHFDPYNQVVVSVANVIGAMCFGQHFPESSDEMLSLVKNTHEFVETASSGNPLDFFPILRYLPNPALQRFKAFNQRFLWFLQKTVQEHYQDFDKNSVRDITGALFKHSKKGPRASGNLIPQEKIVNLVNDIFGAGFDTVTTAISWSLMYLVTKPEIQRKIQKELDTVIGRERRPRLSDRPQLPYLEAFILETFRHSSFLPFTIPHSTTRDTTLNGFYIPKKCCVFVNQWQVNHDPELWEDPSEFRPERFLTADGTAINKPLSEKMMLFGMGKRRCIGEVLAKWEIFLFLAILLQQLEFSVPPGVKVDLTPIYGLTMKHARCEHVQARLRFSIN
In short: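 Luminescent demethylation readout: Luciferin-ME (100uM, equal to Km) turned over by 20nM CYP1A2 for 60 min at room temperature after NADPH regeneration addition, following 10 min compound preincubation. Normalization used 57 uM furafylline as full inhibition.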

[4] = Stat Signaling Pathway (AID 446); settings: ME-180 SIE beta-lactamase reporter, IL-6 stimulated, 5 h; at 7.69 µM (top of the series) unless noted;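 note: ME-180 cervical cancer cells given 40 pM IL-6 alongside compound; SIE-controlled beta-lactamase reporter measured as 460/530 nm FRET emission ratio; % is set by controls: 0 for no effect and ±100 for the full control effect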
In short: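 Normalization used AC90 stimulation (300 pM IL-6) and AC90 inhibition (125 nM pan-JAK inhibitor at 40 pM IL-6). The underlying signal is SIE-driven beta-lactamase in ME-180 cells after 5 h IL-6 exposure with compound.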

[5] = target: Glucocorticoid receptor (Homo sapiens) (UniProt P04150); experiment: GR-GFP Redistribution (AID 450;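 active = compounds whose dose series gives a full or clear partial fitted curve of increased nuclear translocation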; note: potency is the fitted concentration of half-maximal effect); settings: U2OS GR-GFP nuclear translocation, laser cytometry, 2 h
Glucocorticoid receptor (Homo sapiens), sequence (P04150 whole entry, looked up, the tested form may be a part): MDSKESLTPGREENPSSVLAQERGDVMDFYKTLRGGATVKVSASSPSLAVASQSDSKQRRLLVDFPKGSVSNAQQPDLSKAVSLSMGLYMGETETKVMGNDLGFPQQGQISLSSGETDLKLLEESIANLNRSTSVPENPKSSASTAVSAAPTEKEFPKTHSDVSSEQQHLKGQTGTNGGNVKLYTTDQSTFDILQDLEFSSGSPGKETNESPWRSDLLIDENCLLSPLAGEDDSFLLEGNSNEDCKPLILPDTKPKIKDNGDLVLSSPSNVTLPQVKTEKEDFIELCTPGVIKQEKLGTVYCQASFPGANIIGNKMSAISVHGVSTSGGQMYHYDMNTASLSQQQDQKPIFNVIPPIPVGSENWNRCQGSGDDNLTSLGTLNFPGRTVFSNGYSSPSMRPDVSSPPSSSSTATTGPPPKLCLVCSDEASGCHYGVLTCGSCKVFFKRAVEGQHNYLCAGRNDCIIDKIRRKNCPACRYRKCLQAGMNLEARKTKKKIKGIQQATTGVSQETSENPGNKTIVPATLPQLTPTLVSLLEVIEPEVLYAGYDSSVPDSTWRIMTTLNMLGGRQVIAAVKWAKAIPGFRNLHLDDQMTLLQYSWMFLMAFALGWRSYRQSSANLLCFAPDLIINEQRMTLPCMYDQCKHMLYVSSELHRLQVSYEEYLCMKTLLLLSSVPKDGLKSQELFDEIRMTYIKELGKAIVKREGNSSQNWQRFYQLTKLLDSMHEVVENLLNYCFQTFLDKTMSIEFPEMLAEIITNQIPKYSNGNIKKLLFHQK

[6] = target: Glucocorticoid receptor (Homo sapiens) (UniProt P04150); experiment: GR-EFC Redistribution (AID 451; calls by dose curve; note: potency is the fitted concentration of half-maximal effect); settings: CHO-K1 GR-EFC translocation, beta-gal luminescence, 2 h
In short: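 CHO-K1 cells stably expressing nuclear-localized β-gal enzyme acceptor and GR fused C-terminally to the enzyme donor fragment; ligand-driven nuclear translocation restores β-gal by complementation. Compounds titrated up to 46 uM final, 2 h at 37 °C; luminescence read.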

[7] = target: Mitogen-activated protein kinase 10 (Mus musculus) (UniProt Q61831); experiment: JNK3 AlphaScreen Assay (AID 530); settings: JNK3 lysate, c-Jun phosphorylation; series mostly up to 11.4 µM;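 note: kinase came from lysate of stimulated human HepG2 cells; signal reports phosphorylation of biotinylated GST-cJun 1-79 at Ser73 with 10 µM ATP; % is set by controls: 0 for no effect and ±100 for the full control effect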
In short: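 Phosphorylation of biotinylated GST-cJun(1-79) at Ser73 is measured by AlphaScreen proximity luminescence. Enzyme is JNK3 in HepG2 lysates activated with interleukin-1beta and tumor necrosis factor alpha; ATP is 10 uM final.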

[8] = qHTS Assay for Identification of Small Molecule Agonists for Hypoxia Response Element Signaling Pathway (AID 914; active = well fitted activation curve with a large enough effect in the signal ratio, with a control signal flat, not every such curve was filed as active; the % refers to the signal ratio; note: % of control where 0% means no effect); settings: ME-180 (cervical carcinoma) HRE-bla reporter, beta-lactamase ratio, CoCl2, 17 h; activation: hits give high values
In short: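 Cells were plated overnight, pin-dosed with compound in a titration series, co-stimulated with EC50 CoCl2 and incubated 17 hours at 37 degrees Celsius. CCF4 substrate was then loaded, and AC50 values came from the 460nm/530nm ratio.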

[9] = target: 3',5'-cyclic-AMP phosphodiesterase 4B (Homo sapiens) (UniProt Q07343); experiment: qHTS Assay for Inhibitors of PDE-IV (AID 607; active = well fitted activation curve with a large enough effect in the main read-out, with a control signal flat, not every such curve was filed as active; note: % of control where 0% means no effect); settings: HEK293 ACTOne CNG channel cells, membrane potential fluorescence; series mostly up to 22.9 µM
3',5'-cyclic-AMP phosphodiesterase 4B (Homo sapiens), sequence (Q07343 whole entry, looked up): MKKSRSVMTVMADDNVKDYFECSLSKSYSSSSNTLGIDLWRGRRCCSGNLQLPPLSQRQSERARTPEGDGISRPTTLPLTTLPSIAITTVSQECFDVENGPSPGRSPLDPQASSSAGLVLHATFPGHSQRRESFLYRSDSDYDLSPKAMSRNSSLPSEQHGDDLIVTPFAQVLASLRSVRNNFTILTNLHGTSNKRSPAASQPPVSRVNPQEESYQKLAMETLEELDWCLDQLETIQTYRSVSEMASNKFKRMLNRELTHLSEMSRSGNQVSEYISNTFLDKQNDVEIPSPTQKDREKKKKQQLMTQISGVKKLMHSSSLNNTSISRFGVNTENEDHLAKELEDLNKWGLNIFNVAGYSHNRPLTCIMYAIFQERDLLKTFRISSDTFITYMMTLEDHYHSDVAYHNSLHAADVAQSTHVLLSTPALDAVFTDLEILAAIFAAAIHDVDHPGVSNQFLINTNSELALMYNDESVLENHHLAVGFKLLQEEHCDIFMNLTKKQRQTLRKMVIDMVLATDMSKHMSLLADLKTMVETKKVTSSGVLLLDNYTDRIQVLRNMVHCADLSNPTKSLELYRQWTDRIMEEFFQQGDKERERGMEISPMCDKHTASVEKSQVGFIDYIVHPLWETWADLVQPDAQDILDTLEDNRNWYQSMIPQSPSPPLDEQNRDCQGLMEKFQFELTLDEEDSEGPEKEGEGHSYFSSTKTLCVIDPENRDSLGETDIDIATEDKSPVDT
In short: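 HEK293 ACTOne cells with CNG channel (1000/well), endogenous PDE4; membrane potential dye, compounds up to 22.9 uM final. Fluorescence Ex 535/Em 590; RO 20-1724 (100 uM final) as reference.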

[10] = target: Cytochrome P450 2D6 (Homo sapiens) (UniProt P10635); experiment: qHTS Assay for Inhibitors and Substrates of Cytochrome P450 2D6 (AID 891; active = well fitted curve in the direction sought with a large enough effect; an effect the other way counts as inactive or inconclusive; note: nearly all actives have a fitted effect of over 60% in size; note: potency is the fitted concentration of half-maximal effect); settings: recombinant CYP2D6, luciferin-ME EGE luminescence; series mostly up to 11.4 µM
Cytochrome P450 2D6 (Homo sapiens), sequence (P10635 whole entry, looked up): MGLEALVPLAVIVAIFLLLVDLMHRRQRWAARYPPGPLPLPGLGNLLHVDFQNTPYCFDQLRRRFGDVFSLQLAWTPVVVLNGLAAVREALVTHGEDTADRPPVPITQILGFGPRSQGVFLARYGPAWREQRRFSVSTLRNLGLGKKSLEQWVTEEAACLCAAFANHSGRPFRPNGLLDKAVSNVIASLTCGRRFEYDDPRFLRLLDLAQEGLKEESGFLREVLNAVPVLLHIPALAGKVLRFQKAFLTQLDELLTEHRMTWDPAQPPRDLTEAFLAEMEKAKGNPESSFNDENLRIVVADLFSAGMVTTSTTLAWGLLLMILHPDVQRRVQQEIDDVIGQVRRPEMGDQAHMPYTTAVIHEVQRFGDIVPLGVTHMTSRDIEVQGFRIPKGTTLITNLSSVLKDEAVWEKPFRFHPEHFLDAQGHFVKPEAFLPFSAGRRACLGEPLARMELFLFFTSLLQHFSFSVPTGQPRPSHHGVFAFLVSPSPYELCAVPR
In short: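 Luminescent read-out of luciferin formed by 5 nM human CYP2D6 demethylating 30 uM Luciferin-ME EGE (Km level) over 60 min at room temperature after NADPH regeneration addition. Data normalized to full inhibition by 1.43 uM quinidine.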

[11] = target: Cytochrome P450 2C19 (Homo sapiens) (UniProt P33261); experiment: qHTS Assay for Inhibitors and Substrates of Cytochrome P450 2C19 (AID 899; active = well fitted curve in the direction sought with a large enough effect; an effect the other way counts as inactive or inconclusive; note: nearly all actives have a fitted effect of over 60% in size; note: potency is the fitted concentration of half-maximal effect); settings: recombinant CYP2C19, luciferin-H EGE luminescence; series mostly up to 11.4 µM
Cytochrome P450 2C19 (Homo sapiens), sequence (P33261 whole entry, looked up): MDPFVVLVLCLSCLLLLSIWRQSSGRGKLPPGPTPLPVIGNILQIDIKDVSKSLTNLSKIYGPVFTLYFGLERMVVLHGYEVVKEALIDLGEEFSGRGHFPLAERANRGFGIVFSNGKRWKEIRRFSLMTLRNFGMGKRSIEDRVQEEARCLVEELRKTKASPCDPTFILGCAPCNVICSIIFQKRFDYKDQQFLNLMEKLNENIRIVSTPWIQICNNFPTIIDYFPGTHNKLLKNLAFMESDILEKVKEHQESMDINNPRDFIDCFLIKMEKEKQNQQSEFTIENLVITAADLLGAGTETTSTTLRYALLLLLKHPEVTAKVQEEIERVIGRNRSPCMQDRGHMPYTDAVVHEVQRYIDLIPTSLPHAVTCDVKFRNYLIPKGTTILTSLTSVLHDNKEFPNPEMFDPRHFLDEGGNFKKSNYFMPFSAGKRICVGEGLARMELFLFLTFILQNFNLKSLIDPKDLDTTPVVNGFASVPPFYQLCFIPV
In short: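 In 50mM KPO4, the reaction held 5nM enzyme and KM-level (10uM) Luciferin-H EGE; it ran 60 min at 37C after NADPH regeneration and a 10 min compound preincubation. Luminescence values were scaled to 57uM ketoconazole as complete inhibition.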

[12] = NFAT Signaling Pathway (AID 444); settings: Jurkat NFAT-bla M1, carbachol, beta-lactamase ratio, 5 h; at 7.69 µM (top of the series) unless noted;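 note: carbachol stimulus at about its EC50 of 1 µM final; % is set by controls: 0 for no effect and ±100 for the full control effect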
In short: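 Jurkat cells carrying an NFAT-driven β-lactamase reporter and co-transfected muscarinic M1 receptor were treated with compound plus carbachol (1 uM final, an EC50 level) for 5 h at 37 °C. CCF4 loading followed for 1 h at RT; 460/530 nm ratio gave %activity.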

[13] = target: Cytochrome P450 3A4 (Homo sapiens) (UniProt P08684); experiment: qHTS Assay for Inhibitors and Substrates of Cytochrome P450 3A4 (AID 884; active = well fitted curve in the direction sought with a large enough effect; an effect the other way counts as inactive or inconclusive; note: potency is the fitted concentration of half-maximal effect; nearly all actives have a fitted effect of over 50% in size); settings: recombinant CYP3A4, Luciferin-PPXE luminescence; series mostly up to 57.1 µM
Cytochrome P450 3A4 (Homo sapiens), sequence (P08684 whole entry, looked up): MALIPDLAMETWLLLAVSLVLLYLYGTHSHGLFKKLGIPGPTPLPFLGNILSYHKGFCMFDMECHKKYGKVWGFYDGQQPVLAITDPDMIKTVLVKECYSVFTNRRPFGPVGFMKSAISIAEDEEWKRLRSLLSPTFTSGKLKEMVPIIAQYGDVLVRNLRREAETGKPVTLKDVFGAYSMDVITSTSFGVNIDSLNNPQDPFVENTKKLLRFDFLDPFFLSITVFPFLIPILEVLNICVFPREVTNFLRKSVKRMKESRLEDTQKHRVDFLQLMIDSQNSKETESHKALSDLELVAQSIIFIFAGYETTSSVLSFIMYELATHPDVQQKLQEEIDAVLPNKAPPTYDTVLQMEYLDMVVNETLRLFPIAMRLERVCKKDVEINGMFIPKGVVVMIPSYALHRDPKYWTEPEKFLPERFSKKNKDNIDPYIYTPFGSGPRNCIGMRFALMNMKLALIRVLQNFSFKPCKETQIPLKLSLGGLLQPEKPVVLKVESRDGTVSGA
In short: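 Luminescent readout of luciferin produced by CYP3A4 (20 nM) dealkylation of Luciferin-PPXE, 25 uM (its KM). NADPH-driven reaction ran 60 min at RT after 10 min compound preincubation; data scaled to 57 uM ketoconazole as 100% inhibition.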

[14] = target: Cytochrome P450 3A4 (Homo sapiens) (UniProt P08684); experiment: qHTS Assay for Activators of Cytochrome P450 3A4 (AID 885; active = well fitted curve in the direction sought with a large enough effect; an effect the other way counts as inactive or inconclusive; note: nearly all actives have a fitted effect of over 65% in size); settings: recombinant CYP3A4, Luciferin-PPXE luminescence, 60 min; series mostly up to 11.4 µM
In short: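 Human CYP3A4 dealkylates Luciferin-PPXE to luciferin, which luciferase detection converts to light. Substrate was at its KM (25uM), buffer 200mM KPO4, reaction 60 min at RT.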

[15] = target: Cytochrome P450 2C9 (Homo sapiens) (UniProt P11712); experiment: qHTS Assay for Inhibitors and Substrates of Cytochrome P450 2C9 (AID 883; active = well fitted curve in the direction sought with a large enough effect; an effect the other way counts as inactive or inconclusive; note: potency is the fitted concentration of half-maximal effect; nearly all actives have a fitted effect of over 60% in size); settings: recombinant CYP2C9, luciferin-H luminescence, 60 min; series mostly up to 11.4 µM
Cytochrome P450 2C9 (Homo sapiens), sequence (P11712 whole entry, looked up): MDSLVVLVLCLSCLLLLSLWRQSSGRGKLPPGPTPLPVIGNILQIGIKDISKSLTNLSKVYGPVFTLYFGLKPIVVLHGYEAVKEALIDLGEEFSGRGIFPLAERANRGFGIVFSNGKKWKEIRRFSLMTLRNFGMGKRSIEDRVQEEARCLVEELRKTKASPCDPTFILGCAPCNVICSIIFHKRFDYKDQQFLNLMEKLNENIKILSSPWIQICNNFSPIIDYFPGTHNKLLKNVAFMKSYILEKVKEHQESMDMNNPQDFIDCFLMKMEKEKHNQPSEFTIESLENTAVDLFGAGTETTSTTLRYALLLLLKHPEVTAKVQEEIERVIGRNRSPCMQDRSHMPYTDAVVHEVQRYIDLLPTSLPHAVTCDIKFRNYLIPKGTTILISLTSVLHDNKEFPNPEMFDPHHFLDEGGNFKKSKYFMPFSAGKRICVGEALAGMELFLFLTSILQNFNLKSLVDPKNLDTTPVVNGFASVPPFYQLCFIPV
In short: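 CYP2C9 deoxyluciferin hydroxylation, 37C, 60 min with NADPH regeneration; 10nM enzyme, 100uM Luciferin-H (KM). Glo detection reagent stopped reaction; luminescence normalized to sulphaphenazole (57uM) full inhibition.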

CC(=O)O[C@H]1CC[C@@]2(C)C(=CC[C@@H]3[C@H]4CC[C@@H]([C@H](C)C(=O)O)[C@]4(C)CC[C@H]32)C1
active: Potency [3] 3.16 µM
inactive: Potency [1] > 11.4 µM | activity change, negative = inhibition [2] -2.09% | activity, negative = inhibition [4] 9.87% | Potency [5] > 46 µM | Potency [6] > 9.22 µM | Potency [7] | activation [8] 1.23%

Oc1c([C@H](Nc2ccccn2)c2ccccc2)ccc2cccnc12
inactive: Potency [1] > 11.4 µM | activity change, negative = inhibition [2] -3.08% | activity change, negative = inhibition [3] -21.9% [at 2.29 µM] | activity, negative = inhibition [4] 15.1% | Potency [5] > 46 µM | Potency [6] > 9.22 µM | Potency [7] | Potency [9]
active: Potency [10] 0.316 µM

O=[N+]([O-])c1ccc(CSCc2ccc(Cl)cc2)cc1
active: Potency [3] 3.98 µM | Potency [11] 0.398 µM
inactive: Potency [1] > 11.4 µM | activity change, negative = inhibition [2] -19.3% | activity, negative = inhibition [4] 11.6% | Potency [5] > 46 µM | Potency [6] > 9.22 µM | Potency [7] | Potency [9]

Cc1cc(O)c(C(C)C)cc1CN1CCCCC1
inactive: Potency [1] > 11.4 µM | activity change, negative = inhibition [2] 10.4% | activity change, negative = inhibition [12] -29.6% | activity, negative = inhibition [4] 5.31% | Potency [5] > 46 µM | Potency [6] > 9.22 µM | Potency [7]

CC(C)c1cc(C(F)(F)F)nc(NNc2nc(C(C)C)cc(C(F)(F)F)n2)n1
active: Potency [13] 3.16 µM | Potency [10] 0.126 µM | Potency [11] 2.51 µM
inactive: Potency [1] > 11.4 µM | activity change, negative = inhibition [2] -11.8% | Potency [3] | Potency [5] > 46 µM | Potency [6] > 9.22 µM | Potency [7] | Potency [9] | Potency [14]

Cc1cc(O)c(-c2cc(O)c(C)cc2O)cc1O
active: Potency [3] 3.98 µM | Potency [15] 1.26 µM | Potency [11] 0.794 µM
inactive: Potency [1] > 11.4 µM | activity change, negative = inhibition [2] -22.9% | Potency [5] > 46 µM | Potency [6] > 9.22 µM | Potency [7] | Potency [9] | Potency [14] | Potency [10]

Cc1[nH]n(-c2ccc(S(=O)(=O)O)cc2)c(=O)c1N=Nc1ccccc1
inactive: Potency [1] > 11.4 µM | activity change, negative = inhibition [2] -16.3% | Potency [3] | Potency [5] > 46 µM | Potency [6] > 9.22 µM | Potency [7] | Potency [9] | Potency [11]

CCN(CC)CC[n+]1ccc2c(C)c3[nH]c4ccc(O)cc4c3c(C)c2c1
inactive: Potency [1] > 11.4 µM | activity change, negative = inhibition [2] 0.748% | activity, negative = inhibition [4] 26.1% | Potency [6] > 9.22 µM | Potency [7]
active: Potency [3] 3.16 µM
